The sample as a whole holds a higher share of hits than the screen did.
ALOX12 inh: inhibitors of human 12S-lipoxygenase ALOX12 | AID 1671190 | Potency, µM (highest dose often 108 µM), without a hit: at the highest dose activity change, negative = inhibition, hits mostly inhibitors | purified 12hLO, xylenol orange hydroperoxide absorbance | hit rate 1.1% among 580,000 | P18054; further: potency means the concentration at half of the fitted maximal effect
Target sequence (P18054 whole entry, looked up): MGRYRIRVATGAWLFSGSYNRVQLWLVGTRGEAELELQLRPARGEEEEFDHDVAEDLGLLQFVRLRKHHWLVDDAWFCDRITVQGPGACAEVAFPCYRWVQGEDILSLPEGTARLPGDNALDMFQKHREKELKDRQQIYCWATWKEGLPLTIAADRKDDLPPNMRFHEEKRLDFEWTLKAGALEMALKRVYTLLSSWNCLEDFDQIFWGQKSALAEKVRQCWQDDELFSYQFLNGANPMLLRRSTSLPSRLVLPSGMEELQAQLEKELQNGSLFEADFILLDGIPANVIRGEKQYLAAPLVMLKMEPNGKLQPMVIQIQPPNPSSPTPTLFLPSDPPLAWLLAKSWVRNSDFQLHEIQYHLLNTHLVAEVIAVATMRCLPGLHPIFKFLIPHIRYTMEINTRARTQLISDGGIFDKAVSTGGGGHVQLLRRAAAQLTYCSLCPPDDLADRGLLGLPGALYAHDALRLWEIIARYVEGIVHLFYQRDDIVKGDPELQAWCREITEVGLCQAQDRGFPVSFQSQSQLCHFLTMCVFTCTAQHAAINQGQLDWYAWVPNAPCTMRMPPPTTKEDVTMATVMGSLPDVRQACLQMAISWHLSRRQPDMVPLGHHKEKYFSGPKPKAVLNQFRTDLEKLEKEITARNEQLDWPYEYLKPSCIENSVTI
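Hydroperoxide product was detected by ferrous iron/xylenol orange as the 573 to 405 nm absorbance ratio. Arachidonic acid at 40 uM (final) was turned over for 30 min at room temperature by 150 nM human 12hLO, pH 7.0 Hepes buffer, after 15 min compound preincubation.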
TDP1 cell CPT: DT40-hTDP1 cell growth loss with CPT; chicken DT40 Tdp1-/-;hTDP1 cells + 20 nM CPT, ATP luminescence, 48 h; Potency, µM (series often up to 46.2 µM), for the others: top-dose activity change, negative = growth inhibition, most hits filed as inhibitors; hit rate 12% among 420,000; AID 686979; further: potency means the concentration at half of the fitted maximal effect; nearly all actives have a fitted effect of over 55% in size
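Cell growth measured by CellTiter-Glo luminescence after a minimum 48 h, 37 C compound exposure with 20 nM CPT in Tdp1-knockout DT40 cells stably expressing hTDP1, seeded 400/well; qHTS titration format.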
HT1080 IDH1KD tx: HT-1080 IDH1 knockdown cell toxicity (counter line); HT-1080 IDH1 knockdown viability, ATP luminescence, 48 h; Potency, µM (doses to about 46.1 µM), for the others: at the highest dose activity, negative = toxicity, usual class: cytotoxic; hit rate 2% among 360,000;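 further: potency means the concentration at half of the fitted maximal effect; 0% = DMSO wells and -100% = cell-free medium wells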
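Viability of IDH1-knockdown HT-1080 fibrosarcoma cells was assessed by CellTiter-Glo after 48 h at 37 °C with titrated compound; concentration-effect curves were classified by fit quality and response size.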
IL1B secr inh: inhibitors of inflammasome signaling (IL-1 beta secretion); THP-1 LPS/ATP IL-1B secretion, AlphaLISA, 16 h; stronger effect = lower value; activity change, % at 57.5 µM; AID 743279; hit rate 4.7% among 360,000; in the data active means activity change below about -50%; inconclusive means mostly about -30% to -49%
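THP-1 cells pretreated 1 hr with compounds (up to 57.5 uM final), then stimulated with LPS (250 ng/mL final) plus ATP (1.25 mM final); secreted IL-1B measured by AlphaLISA after 16 hr, decreased signal indicating inhibition.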
TDP1 cell noCPT: qHTS for Inhibitors of human tyrosyl-DNA phosphodiesterase 1 (TDP1): qHTS in cells in absence of CPT | DT40 Tdp1-/- hTDP1 cells, no CPT, ATP luminescence, 48 h | Potency, µM (top dose mostly 46.2 µM), without a hit: at the top dose activity change, negative = growth inhibition, most hits filed as inhibitors | hit rate 15% among 420,000 | AID 686978, 2013; further: potency means the concentration at half of the fitted maximal effect; nearly all actives have a fitted effect of over 55% in size
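DT40 Tdp1-/-;hTDP1 cells, no CPT (DMSO vehicle only), 400 cells/well; compounds pin-transferred; ≥48 hr, 37 °C; CellTiter-Glo 30 min RT dark, luminescence read.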
HT1080-NT tox: kills 2HG-producing HT-1080-NT fibrosarcoma cells. HT-1080-NT fibrosarcoma viability, CellTiter-Glo ATP luminescence, 48 h. Potency, µM (titrated, usually from 46.1 µM), for inactives: at the highest dose activity, negative = less viability, usual class: cytotoxic. hit rate 1.6% among 360,000. AID 686970;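 further: NT is the 2HG producing partner of a matched IDH1 knockdown line; potency means the concentration at half of the fitted maximal effect; 0% = DMSO-treated cells and -100% = media-only wells without cells; nearly all actives have a fitted effect of over 55% in size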
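Viability of the 2HG-overproducing fibrosarcoma line after 48 hours of compound exposure at 37 degrees C was determined by luminescence with CellTiter-Glo, and concentration-effect curves were then fitted and categorized.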
The depositor's hits bear a star; ? = inconclusive; . = no result given; ! = a repeat was not active; [ ] = dose if it differs, or a comment. Unless noted, the call rests on the fitted dose curve; in most records, active means well fitted curve in the direction sought with a large enough effect; inconclusive means small, poorly fitted or top-dose-only effect, or another doubt; inactive means no such curve, though single readings can be large; an effect the other way counts as inactive or inconclusive. Unless noted, on the % scale 0 is the no-effect control and ±100 the full control effect.

SMILES	ALOX12 inh	TDP1 cell CPT	HT1080 IDH1KD tx	IL1B secr inh	TDP1 cell noCPT	HT1080-NT tox
N#Cc1nc(/C=C/c2cccs2)oc1NC1CCCCC1	-0.7%	.	.	.	.	.
Cc1ccc2[nH]c(O)c(N=NC(N)=S)c2c1	?	?	12.9%	?	-3.3%	12.6%
Cc1ccc(C(O)(c2ccccc2)c2ccccc2C(C)N(C)C)c(C)c1 (stereo not given)	-16.6%	?	?	-68.4*	18.4µM*	?
COC(=O)NC(NC(=S)Nc1ccc([N+](=O)[O-])cc1)C(Cl)(Cl)Cl (stereo not given)	?	7.31µM*	-5.7%	-6.3	7.31µM*	-9.7%
COC(=O)CN1C(=O)CSc2ccc(S(=O)(=O)Nc3ccc(C(C)=O)cc3)cc21	-11.1%	-14.9%	.	.	-2.4%	.
Cc1ccc(CNC(=O)CCSCc2cnn(-c3ccccc3)c2-n2cccc2)cc1	?	18.4µM*	.	.	14.6µM*	.
CCOC(=O)C(Oc1ccc2c(-c3ccc(OC)cc3)cc(=O)oc2c1C)c1ccccc1 (stereo not given)	-9.5%	16.4µM*	-6.2%	7.7	?	-14.8%
CCN1C(=O)[C@@H]2[C@@H](c3ccc(-c4ccc(C(C)=O)cc4)cc3)N3CCCC[C@@]3(C(=O)OC)[C@@H]2C1=O	6.1%	16.4µM*	2.7%	-0.4	18.4µM*	-1.3%
COc1ccccc1CNC1(Cc2cc(-c3ccccn3)on2)COC1	-0.1%[176 µM]	.	.	.	.	.
CC1(c2ccc(OC(F)F)cc2)NC(=O)N(CC(=O)Nc2ccccc2)C1=O (stereo not given)	0.2%	?	-20.3%	25.9	?	-15.0%
O=C(CC1CCN(C(=O)Nc2c(F)cccc2F)C1)NCc1ccccc1 (stereo not given)	39.3%	.	.	.	.	.
CCOC(=O)C1(CCCc2ccccc2)CCN(C(=O)c2cnc(C)cn2)CC1	0.1%	25.9µM*	-1.9%	-13.7	20.6µM*	-3.6%
Cc1ccc(C)c(NC(=O)/C(C#N)=C/c2ccccc2OC(F)F)c1	14.0%	.	.	.	.	.
COc1ccc(CN2C(=O)C(CC(=O)NCCCCc3ccccc3)CC(C(=O)N3CCCCCC3)=C2C)cc1 (stereo not given)	-4.7%	20.9µM*	-6.2%	.	20.9µM*	-2.5%
CC1=CC(C)C(/C=N/NC(N)=O)C(C)C1 (stereo not given)	-4.6%	.	.	.	.	.
COCCOC(=O)c1c(C)oc2ccc(NS(=O)(=O)c3cccs3)cc12	-14.8%	7.0%	-1.1%	-0.2	-4.4%	-0.4%
CCOC(=O)C1(CCCc2ccccc2)CCN(C(=O)c2cnn(CC)c2)CC1	9.0%	25.9µM*	-2.4%	-23.6	18.4µM*	-7.9%
C=CCC(C(=O)c1ccccc1)C(=O)c1ccccc1	-22.3%	.	.	.	.	.
Cc1c(Cl)cccc1NC(=O)N1CCSc2ncccc21	-35.2%	.	.	.	.	.
O=C(CCC[C@@H]1[C@H]2CCCN3CCC[C@@H](CN1C(=O)c1cc(F)ccc1F)[C@@H]23)NCC1CC1	27.3%	.	.	.	.	.
CCCC(=O)NC(Nc1cccc(C(F)(F)F)c1)C(Cl)(Cl)Cl (stereo not given)	22.7%	?	?	8.1	20.6µM*	?
O=C(CCN1CCN(C(=O)OCc2cc(Cl)cc(Cl)c2)CC1)c1ccc2[nH]c(=O)oc2c1	-5.4%[57.4 µM]	.	.	.	.	.
COc1ccc([N+](=O)[O-])cc1NC(=S)NC(NC(=O)C(c1ccccc1)c1ccccc1)C(Cl)(Cl)Cl (stereo not given)	23.7%	?	5.8µM*	-10.5	?	?
CC(C)(C)C(=O)NC(=S)NNC(=O)C(c1ccccc1)c1ccccc1	.	4.61µM*	11.6µM*	153.0	3.66µM*	18.4µM*
CSc1nnc2c3ccccc3n(Cc3ccccc3)c2n1	20.9%	?	-3.3%[9.24 µM]	-15.2	?	-2.4%
SMILES	ALOX12 inh	TDP1 cell CPT	HT1080 IDH1KD tx	IL1B secr inh	TDP1 cell noCPT	HT1080-NT tox
Cc1cc2c(cc1S(=O)(=O)N1CCc3ccccc31)NC(=O)CO2	-25.9%	-17.3%	?	-78.5*	?	-15.6%
CC(C)(C)c1ccc(S(=O)(=O)NCC(=O)Nc2sc3c(c2C(N)=O)CCCC3)cc1	16.4%	0.6%	-1.2%	2.0	?	-0.7%
Fc1ccccc1NC(=S)NNc1ncc(C(F)(F)F)cc1Cl	-24.0%	?	?	-19.9	23.1µM*	?
CCOC(=O)C1(Cc2ccc(OC)cc2)CCN(C(=O)c2cc(C)nn2C)CC1	6.3%	23.1µM*	14.6µM*	22.3	18.4µM*	?
COC(=O)c1ccccc1NC1c2ccccc2C(=O)N1c1cccnc1 (stereo not given)	19.9%	14.6µM*	-2.7%	-11.7	?	-6.5%
O=C(NCC1CCCO1)c1nn2c(c1Cl)NC(c1ccc(F)cc1)CC2C(F)(F)F (stereo not given)	0.0%	16.4µM*	-5.2%	-16.6	?	-8.3%
CCn1cc(C(=O)NCCc2ccc(Cl)cc2)c(=O)c2cc(S(=O)(=O)N3CCC(C)CC3)ccc21	?	?	.	.	18.4µM*	.
O=C(c1ccc2c(c1)OCO2)C1CCCN(Cc2cn[nH]c2-c2ccccc2)C1 (stereo not given)	5.3%	-18.0%	0.5%	-9.2	-0.7%	5.6%
CC1CCN(C(=O)c2ccc(N3CCOCC3)c([N+](=O)[O-])c2)CC1	176.6%	-29.9%	2.1%	-3.9	?	1.9%
COC(=O)COc1ccc(S(=O)(=O)NCc2ccncc2)cc1	-12.2%[57.4 µM]	4.11µM*	-1.2%	76.7	9.2µM*	-1.6%
COc1ccc(-c2onc(C)c2-c2ccc(C(=O)OC(C)C)o2)c(O)c1	?	20.6µM*	3.0%	?	16.4µM*	4.8%
COc1ccc(/C=C/C(=O)c2ccc([N+](=O)[O-])o2)cc1	-22.5%	2.31µM*	18.4µM*	-13.5	2.59µM*	?
COc1ccccc1NS(=O)(=O)c1cc(NC(=S)NCCN2CCOCC2)ccc1N1CCOCC1	50.1µM*	?	-1.9%	19.6	?	4.2%
CC(=O)c1ccc2c(c1)OCCOCCOCCOCCO2	.	3.0%	5.0%	0.4	-0.7%	7.2%
O=S(=O)(NC1CCN(c2ncccn2)CC1)N1CCCCCC1	25.1%	.	.	.	.	.
CC(C)C[C@@H](COCc1cccc(C(F)(F)F)c1)N1CCN(C(=O)c2ccc(C(F)(F)F)cc2)CCC1=O	?	?	?	-73.2*	?	?

Screening data: PubChem, National Center for Advancing Translational Sciences (NCATS)
